Measurements as given in PubChem BioAssay (NCI).
About 83,000 compounds went through this panel and 20% of them were active in at least one assay; those are over-represented in the sample as a whole.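 The endpoint reported here, percent growth, reads 100 for growth as untreated, 0 for no net growth and -100 for all cells dead.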 Values without a mark were called inactive. Activity calls are given as the source filed them. The calls were made as follows: active = growth percent below 10; inactive = the rest.

Experiments:
Assay in all cases: NCI-60 one-dose screen, 48 h (100 = growth as untreated, 0 = no growth, -100 = all killed)
Details in all cases: 10 µM unless noted
[1] = tested on: BT-549 breast
[2] = tested on: MDA-MB-435 melanoma
[3] = tested on: SW-620 colon
[4] = tested on: MCF7 breast
[5] = tested on: HCT-116 colon
[6] = tested on: HCC-2998 colon
[7] = tested on: KM12 colon

Row | SMILES | growth [1] | growth [2] | growth [3] | growth [4] | growth [5] | growth [6] | growth [7]
1 | CSc1ncc2ncn(C3OC(CO)C(O)C3O)c2n1 (stereo unspecified) | 118% | 104% | 96.5% | 122% | 102% | 124% | 113%
2 | CC12CCC3C(CCC4CC(=O)/C(=C\O)CC43C)C1CCC(=O)O2 (stereo unspecified) | 112% | 110% | 110% | 102% | 100% | 101% | 115%
3 | COc1ccc(C2CC(c3ccc(OC)c(OC)c3)=NN2C(=O)c2cc(OC)c(OC)c(OC)c2)cc1 (stereo unspecified) | 27.6% | -26.6% (active) | 20.9% | 27.6% | 20.6% | 61.1% | 16.2%
4 | COc1ccc(C(=O)/C=C/c2c(Cl)nc3c(c(C)nn3-c3ccccc3)c2-c2ccc(Br)cc2)cc1 | 97.5% | 107% | 110% | 96.7% | 102% | 114% | 109%
5 | COc1cc(/C=C2\COc3ccc(O)c(O)c3C2=O)cc(OC)c1 | 3.92% (active) | 0.577% (active) | -19.3% (active) | 16.7% | -56% (active) | 25.1% | -11.1% (active)
6 | COc1ccc(C2CC(c3cccc(Nc4ccnc5cc(Cl)ccc45)c3)=NN2C=O)cc1 (stereo unspecified) | 30.9% | -36% (active) | 18.7% | 22.4% | 7.09% (active) | 35.4% | 23.1%
7 | O=C1/C(=N/O)CCc2ccccc21 | 102% | 95.6% | 95% | 96.3% | 83.6% | 103% | 89.3%
8 | C[C@]12CC[C@@H]3c4ccc(O)c([N+](=O)[O-])c4CC[C@H]3[C@@H]1CC[C@@H]2NS(=O)(=O)c1ccc(C(F)(F)F)cc1 | 30.9% | 17.3% | 34.2% | 11.8% | 15.5% | 53.8% | 19.9%
9 | CCCCCCC/C(=N\N=C(N)N)c1ccc(O)cc1 | 46.9% | 41.6% | 49% | -21.8% (active) | 18.3% | -77% (active) | 48.8%
10 | Cc1ccc(C(O)C2=CC(=O)c3ccccc3C2=O)cc1 (stereo unspecified) | 63.1% | 102% | 95% | 87.1% | 91.7% | 101% | 96%
11 | COc1ccc(-c2cc(Cc3cccs3)c(=O)n(Cn3cncn3)n2)cc1 | 109% | 106% | 110% | 93.2% | 101% | 108% | 108%
12 | N#Cc1cnc2cc(OC[C@H](O)CO)c(NC(=O)CC3CSSC3)cc2c1Nc1ccc(OCc2cccc(F)c2)c(Cl)c1 | -62.2% (active) | -82.7% (active) | -70.8% (active) | -69.2% (active) | -42.8% (active) | -81.9% (active) | -81.8% (active)
13 | COc1cc2c(cc1OCCCCCn1c(-c3ccc(OCc4ccccc4)cc3)nc3cc(N4CCOCC4)ccc31)N=C[C@@H]1CCCN1C2=O | 1.75% (active) | -9.74% (active) | 0% (active) | -3.99% (active) | 2.97% (active) | 4.97% (active) | -26.7% (active)
14 | CN(C)c1ccc2[nH]c3c(C(N)=O)cc(=O)c(=O)c=3oc2c1 | 45.9% | -70.1% (active) | 33.8% | 2.37% (active) | -10.1% (active) | 97.7% | 96.3%
15 | COc1ccc2c(c1)nc(N)c1c3cc(C)c(C)cc3cn21 | 94.5% | -18% (active) | 41.9% | 16.3% | 49.6% | 85.9% | 46.8%
16 | COC(=O)CCC1=C(C)C(C)=N/C1=C\c1[nH]c(-c2ccc[nH]2)cc1OC | 29.2% | -5.95% (active) | 7.46% (active) | 4.8% (active) | -59.8% (active) | 12.5% | 12.7%
17 | C=CCCCCCCCCC(=O)[O][Sn]([CH2]CCC)([CH2]CCC)[CH2]CCC | -99.2% (active) | -86% (active) | -81.7% (active) | -66.4% (active) | -95.8% (active) | -97.9% (active) | -92.6% (active)

Row | SMILES | growth [1] | growth [2] | growth [3] | growth [4] | growth [5] | growth [6] | growth [7]
18 | O=C1/C(=C/c2ccc([N+](=O)[O-])o2)Oc2ccc(Br)cc21 | -54.1% (active) | -40.7% (active) | -70.5% (active) | 16.7% | -64% (active) | 102% | 87.1%
19 | CCCCCCCCCCCCCCCCN=C(CC(=O)O)C(=O)O | 101% | 96.7% | 101% | 86.5% | 87.2% | 104% | 100%
20 | COc1ccc(-c2cn(-c3ccccc3)c(-c3ccccc3)n2)cc1OC | 15% | 35.7% | 5.69% (active) | 19.1% | 20.3% | 58.8% | -3.88% (active)
21 | COc1cc2c(cc1OCCCOc1ccc(-c3cc4ccccc4c4ccccc34)cc1)N=C[C@@H]1CCCN1C2=O | -50.8% (active) | -30.8% (active) | -43.8% (active) | -75.1% (active) | -23.1% (active) | 2.28% (active) | -20.4% (active)
22 | CCn1c2ccccc2c2ccc(C(C)=O)cc21 | 96.9% | 104% | 114% | 102% | 105% | 108% | 115%
23 | O=c1[nH]c(Cl)nc2c1cnn2-c1ccccc1 | 52.9% | 52.4% | 50.6% | 84.3% | 31% | 91.2% | 18.6%
24 | O=C1Cc2cc(CCn3cncn3)c(Cl)cc2N1 | 68% | 34.4% | 54.2% | 29% | 79% | 75.1% | 36%
25 | Cc1c(C)c(N2C(=O)C=CC2=O)c(C)c(C)c1N1C(=O)C=CC1=O | 110% | 102% | 81.7% | 103% | 83% | 97.1% | 119%
26 | COc1ccc(-c2noc(N)c2-c2cc(OC)c3c(c2)OCO3)cc1 | 48% | -59.3% (active) | 17.5% | 19.1% | 20% | 46% | 23.9%
27 | Cc1cc(C)c(OC(=O)CSc2nc3ccccc3c(=O)n2CCc2ccccc2)cc1C | 104% | 100% | 103% | 93.7% | 80.1% | 102% | 92%
28 | CC(=O)c1nc2ccccc2n1CCn1cc(CC(N)C(=O)O)c2ccccc21 (stereo unspecified) | 105% | 101% | 114% | 75.3% | 106% | 102% | 104%
29 | Cc1nn(-c2ccc(Cl)cc2)c2nc3c(nc12)C(=O)C(=O)c1ccccc1-3 | 92.1% | 97.7% | 67.2% | 49.7% | 80.2% | 66.6% | 61.9%
30 | COc1ccc(CCN2CCCN3C2=Nc2ccccc2S3(=O)=O)cc1 | 50.2% | -5.64% (active) | 28% | 19.3% | 17.4% | 21.7% | 25.8%
31 | Cc1nn(-c2ccc(Br)cc2)c2nc3c(nc12)C(=O)C(=O)c1ccccc1-3 | 94.7% | 110% | 93.5% | 67.3% | 86.3% | 93% | 103%
32 | COc1c(O)cc2oc3cc(O)c(CC=C(C)C)c(O)c3c(=O)c2c1C/C=C(\C)CCC=C(C)C | 99.3% | 78.4% | 41.5% | 21.9% | -29.6% (active) | -0.115% (active) | 25%
33 | O=C(Nc1ncc([N+](=O)[O-])s1)c1cccc([N+](=O)[O-])c1 | 35.8% | 31.4% | 73.4% | 50.7% | 34.1% | 28.7% | 62.9%
